Results filed as inconclusive are left out. A call without a number means that no potency is given here. Some structures have more than one record in an assay (separate samples or runs), and their calls can disagree. Activity calls are given as the source filed them. Unless noted, calls follow the shape of the dose curve; as a rule, active = well fitted curve in the direction sought with a large enough effect; inconclusive = small, poorly fitted or top-dose-only effect, or another doubt; inactive = no such curve, though single readings can be large; an effect the other way counts as inactive or inconclusive.
What was measured:
[1] = biological target: Beta-2 adrenergic receptor (Homo sapiens) (UniProt P07550); assay: qHTS validation assay of beta-arrestin-biased ligands of beta2-adrenergic receptor (AID 485366)
Method in brief: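 Agonism was measured as beta-arrestin recruitment to recombinant beta2-AR, releasing tTA to drive luciferase. Cells were exposed for 18 hr at 37 degrees C to a series up to 46 microM. %Activity from corrected luminescence gave concentration-response curves.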

[2] = Quantitative high throughput screen for delayed death inhibitors of the malarial parasite plastid, 96 hour incubation (AID 488745); also: nearly all actives have a fitted effect of over 70% in size; also: potency is read from the fitted curve at half-maximal effect
Method in brief: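 Two-generation (96 h) exposure of luciferase-reporter P. falciparum in erythrocytes, 2% hematocrit, 0.1% parasitemia final, 37 C, 5% CO2, RPMI 1640 with 0.5% Albumax. Growth inhibition scored by reduced luminescence.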

[3] = Quantitative high throughput screen for delayed death inhibitors of the malarial parasite plastid, 48 hour incubation (AID 488752); also: nearly all actives have a fitted effect of over 65% in size; also: potency is read from the fitted curve at half-maximal effect
Method in brief: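 Cultures: infected erythrocytes at final 2% hematocrit and 0.1% parasitemia in Albumax-supplemented RPMI. Parasites express integrated firefly luciferase. Incubation with compound lasts 48 h before luminescent detection of remaining reporter activity.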

[4] = biological target: Flap endonuclease 1 (Homo sapiens) (UniProt P39748); assay: qHTS Validation Assay for the Inhibitors of Human Flap endonuclease 1 (FEN1) (AID 488816)
Method in brief: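 Enzyme reagent 10 nM; cpds pinned; 15 min RT preinc.; substrate 50 nM final; reads t=0 and 15 min; no-enzyme buffer wells as neg. control; normalized data, 4-parameter Hill fit.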

[5] = biological target: M-phase phosphoprotein 8 (Homo sapiens) (UniProt Q99549); assay: qHTS Validation Assay for Inhibitors for MPP8 Chromodomain Interactions with Methylated Histone Tails (AID 488949); also: nearly all actives have a fitted effect of over 55% in size; also: potency is read from the fitted curve at half-maximal effect
Method in brief: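 AlphaScreen proximity signal from streptavidin donor and Ni-chelate acceptor beads (10 ug/mL each) reported binding of MPP8 to trimethyl-K9 H3(1-18) peptide, both at 50 nM. The complex formed 30 min before a 30 min compound exposure at room temperature, in PBS pH 7.4.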

[6] = biological target: Methanococcus maripaludis chaperonin (MmCpn) (UniProt Q6LX38); assay: High-Throughput Screening for Modulators of Cytosolic Chaperonin Activity: MmCpn Primary Screen (AID 488978);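 also: 50 nM MmCpn enzyme hydrolysing 30 µM ATP at 37 °C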
Method in brief: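 ATPase activity of 50 nM MmCpn was assayed with 30 uM ATP, 10 minutes at 37C, after a 5 min compound preincubation at room temperature. ADP production was read as HTRF emission at 590 and 665 nm.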

[7] = biological target: Thyrotropin receptor (Homo sapiens) (UniProt P16473); assay: qHTS Assay for Antagonists of the Thyroid Stimulating Hormone Receptor (AID 488980); also: series mostly up to about 58 µM
Method in brief: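 Inhibition of cAMP raised by EC80 TSH (4 nM final) was read by HTRF, with lysate cAMP competing against cAMP-d2 for cryptate antibody after 30 min at room temperature. The cells were transfected HEK293 held in phosphodiesterase inhibitor RO 20-1724 at 70 uM.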

[8] = biological target: D(1A) dopamine receptor (Homo sapiens) (UniProt P21728); assay: HTS Assay for Allosteric Agonists of the Human D1 Dopamine Receptor: Primary Screen for Agonists (AID 488981)
Method in brief: (§1)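 Tetracycline-induced HEK293 Trex D1 cells with forced coupling to calcium, loaded with no-wash calcium dye; kinetic fluorescence read 180 s after compound addition for agonism, then a further 180 s after an EC20 dopamine challenge for potentiation.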

[9] = biological target: D(1A) dopamine receptor (Homo sapiens) (UniProt P21728); assay: HTS Assay for Allosteric Agonists of the Human D1 Dopamine Receptor: Primary Screen for Potentiators (AID 488982); also: potency is read from the fitted curve at half-maximal effect
Method in brief: as §1

[10] = biological target: Thyrotropin-releasing hormone receptor (Homo sapiens) (UniProt P34981); assay: qHTS for Small Molecule Agonists and Allosteric Enhancers of Human TRH Receptor: Validation Screen for Agonists (AID 493127;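 active = calcium activation more than 3 SD above the typical response in the agonist read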;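 also: intracellular calcium rise by fluo-8 fluorescence before TRH EC20 addition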); details: TRH receptor agonist cell assay; at 2 µM; stronger effect = higher value
Method in brief: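 Kinetic fluorescence assay of agonist-induced calcium release: overnight-plated TRHR cells, room-temperature fluo-8 loading, baseline then compound addition with per-second reads.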

[11] = biological target: Thioredoxin reductase 1, cytoplasmic (Rattus norvegicus) (UniProt O89049); assay: qHTS Assay for Inhibitors of Mammalian Selenoprotein Thioredoxin Reductase 1 (TrxR1) (AID 488773); details: Potency: inhibition;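 also: drop in NADPH fluorescence over an 8 min run after selenite addition; series mostly up to about 57 µM; nearly all actives have a fitted effect of over 40% in size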
Method in brief: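 Inhibition is scored from the loss of NADPH fluorescence between first and last reads of an 8-min kinetic run. Selenite (400 uM) was the substrate, added after 15 min compound preincubation at room temperature.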

[12] = biological target: Transient receptor potential cation channel subfamily V member 1 (Homo sapiens) (UniProt Q8NER1); assay: HTS Assay for Compounds that Act as Enhancers of the Vanilloid Receptor 1 (AID 488979)
Method in brief: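 TRPV1 cells loaded with Fluo-8 calcium dye; compound added and Ca2+ signal (ex 480/em 520 nm) followed 3 min, then capsaicin at EC20 added and read 2 more min to detect enhancement.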

[13] = biological target: D(1A) dopamine receptor (Homo sapiens) (UniProt P21728); assay: HTS Assay for Allosteric Agonists of the Human D1 Dopamine Receptor: Primary Screen for Antagonists (AID 488983);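 also: calcium flux response to an EC80 dopamine challenge measured with no-wash dye; nearly all actives have a fitted effect of over 65% in size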
Method in brief: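 In this primary screen, compounds are applied to calcium-dye-loaded HEK293 T-REx cells with force-coupled D1 expression induced overnight at 30 C. An EC80 of dopamine follows the 180 s compound phase, and calcium is monitored for a further 180 s.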

[14] = Validation screen for small molecules that induce genotoxicity in human embryonic kidney (HEK293T) cells expressing luciferase-tagged ELG1 (AID 493106)
Method in brief: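 In this validation screen, increased ELG1-luciferase signal flags compounds causing genetic stress. HEK293T reporter cells are treated 16 hr (37 °C, 5% CO2), developed with ONE-Glo for 30 min at room temperature, and imaged on a CCD-based reader.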

[15] = biological target: ATPase family AAA domain-containing protein 5 (Homo sapiens) (UniProt Q96QE3); assay: Validation screen for small molecules that inhibit ELG1-dependent DNA repair in human embryonic kidney (HEK293T) cells expressing luciferase-tagged ELG1 (AID 493107);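 also: cells co-treated with the DNA-damaging agent 5-fluorouridine alongside compound; series mostly up to about 46 µM; inhibitors lower the ELG1-luciferase luminescence signal; nearly all actives have a fitted effect of over 70% in size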
Method in brief: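 Compounds reducing 5-fluorouridine-driven ELG1-luciferase signal in HEK293T cells were scored; exposure lasted 16 hr at 37 °C with luminescence detected via ONE-Glo.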

[16] = biological target: Thioredoxin reductase 1, cytoplasmic (Rattus norvegicus) (UniProt O89049); assay: qHTS Assay for Substrates of Mammalian Selenoprotein Thioredoxin Reductase 1 (TrxR1) (AID 488772);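 also: series mostly up to about 57 µM; a drop in NADPH fluorescence below the no-compound background marks a TrxR1 substrate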
Method in brief: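 In this dual-purpose format, potential substrates are identified from the first fluorescence read after selenite addition, not from the 8-minute delta. Rat enzyme is preincubated with NADPH and then with compound at ~22 deg C.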

[17] = biological target: Chromobox protein homolog 1 (Homo sapiens) (UniProt P83916); assay: qHTS Validation Assay for Inhibitors of HP1-beta Chromodomain Interactions with Methylated Histone Tails (AID 488953); also: nearly all actives have a fitted effect of over 50% in size; also: potency is read from the fitted curve at half-maximal effect
Method in brief: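 Compounds pinned into a preassembled complex of HP1-beta and trimethyl-K9 histone H3(1-18) biotin peptide (50 nM each; PBS pH 7.4, 0.01% Tween-20). After 30 min, bead-based AlphaScreen detection followed.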

Thioredoxin reductase 1, cytoplasmic (Rattus norvegicus), sequence (O89049 whole entry, looked up): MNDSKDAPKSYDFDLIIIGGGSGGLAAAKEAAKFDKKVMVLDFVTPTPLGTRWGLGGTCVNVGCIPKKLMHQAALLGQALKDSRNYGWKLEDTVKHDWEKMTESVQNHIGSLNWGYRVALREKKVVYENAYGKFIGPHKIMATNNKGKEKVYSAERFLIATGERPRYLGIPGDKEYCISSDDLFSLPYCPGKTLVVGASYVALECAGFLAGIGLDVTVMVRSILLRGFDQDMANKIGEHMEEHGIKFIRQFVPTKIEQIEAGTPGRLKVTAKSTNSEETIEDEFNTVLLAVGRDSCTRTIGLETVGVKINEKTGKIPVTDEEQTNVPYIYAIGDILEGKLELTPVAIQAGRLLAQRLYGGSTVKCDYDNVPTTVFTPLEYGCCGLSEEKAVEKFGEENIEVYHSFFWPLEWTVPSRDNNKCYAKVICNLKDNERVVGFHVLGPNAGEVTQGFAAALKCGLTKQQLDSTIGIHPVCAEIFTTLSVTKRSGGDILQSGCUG
Flap endonuclease 1 (Homo sapiens), sequence (P39748 whole entry, looked up): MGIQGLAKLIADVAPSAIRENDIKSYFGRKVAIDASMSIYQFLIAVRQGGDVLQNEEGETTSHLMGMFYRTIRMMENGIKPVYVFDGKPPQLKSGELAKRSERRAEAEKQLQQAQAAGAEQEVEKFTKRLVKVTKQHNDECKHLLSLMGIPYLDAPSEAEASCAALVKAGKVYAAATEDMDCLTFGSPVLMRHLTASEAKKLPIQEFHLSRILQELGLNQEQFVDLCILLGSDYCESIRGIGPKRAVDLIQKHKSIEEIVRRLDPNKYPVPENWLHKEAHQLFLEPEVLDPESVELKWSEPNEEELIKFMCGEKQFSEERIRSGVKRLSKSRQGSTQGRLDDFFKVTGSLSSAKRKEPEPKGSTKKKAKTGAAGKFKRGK
M-phase phosphoprotein 8 (Homo sapiens), sequence (Q99549 whole entry, looked up): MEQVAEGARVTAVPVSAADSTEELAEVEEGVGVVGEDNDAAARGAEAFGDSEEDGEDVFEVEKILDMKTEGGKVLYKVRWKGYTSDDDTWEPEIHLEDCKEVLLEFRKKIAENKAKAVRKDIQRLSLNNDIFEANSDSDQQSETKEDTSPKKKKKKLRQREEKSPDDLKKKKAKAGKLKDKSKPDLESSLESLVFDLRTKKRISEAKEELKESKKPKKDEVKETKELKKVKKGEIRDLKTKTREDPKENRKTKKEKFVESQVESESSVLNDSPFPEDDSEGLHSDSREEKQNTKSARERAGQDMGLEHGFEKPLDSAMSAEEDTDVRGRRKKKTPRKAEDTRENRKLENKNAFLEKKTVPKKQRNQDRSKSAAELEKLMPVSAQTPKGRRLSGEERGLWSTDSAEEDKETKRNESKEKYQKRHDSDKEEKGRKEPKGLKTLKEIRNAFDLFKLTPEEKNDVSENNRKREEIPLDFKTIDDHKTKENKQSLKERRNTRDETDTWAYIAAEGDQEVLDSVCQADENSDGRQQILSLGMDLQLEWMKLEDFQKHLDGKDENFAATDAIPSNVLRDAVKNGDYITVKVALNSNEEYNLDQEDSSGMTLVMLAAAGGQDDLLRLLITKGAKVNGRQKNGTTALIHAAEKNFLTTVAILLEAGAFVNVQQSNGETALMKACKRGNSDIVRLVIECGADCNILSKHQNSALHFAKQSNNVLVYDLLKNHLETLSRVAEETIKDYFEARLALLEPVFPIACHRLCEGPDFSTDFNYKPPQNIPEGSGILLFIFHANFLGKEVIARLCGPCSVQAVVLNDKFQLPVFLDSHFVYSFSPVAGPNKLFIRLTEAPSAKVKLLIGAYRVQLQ
Chromobox protein homolog 1 (Homo sapiens), sequence (P83916 whole entry, looked up): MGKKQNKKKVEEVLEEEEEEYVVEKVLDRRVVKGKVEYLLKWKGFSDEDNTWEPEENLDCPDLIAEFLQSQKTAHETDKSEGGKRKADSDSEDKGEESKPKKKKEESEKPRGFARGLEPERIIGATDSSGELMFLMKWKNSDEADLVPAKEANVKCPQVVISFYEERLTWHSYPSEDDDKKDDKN
Transient receptor potential cation channel subfamily V member 1 (Homo sapiens), sequence (Q8NER1 whole entry, looked up): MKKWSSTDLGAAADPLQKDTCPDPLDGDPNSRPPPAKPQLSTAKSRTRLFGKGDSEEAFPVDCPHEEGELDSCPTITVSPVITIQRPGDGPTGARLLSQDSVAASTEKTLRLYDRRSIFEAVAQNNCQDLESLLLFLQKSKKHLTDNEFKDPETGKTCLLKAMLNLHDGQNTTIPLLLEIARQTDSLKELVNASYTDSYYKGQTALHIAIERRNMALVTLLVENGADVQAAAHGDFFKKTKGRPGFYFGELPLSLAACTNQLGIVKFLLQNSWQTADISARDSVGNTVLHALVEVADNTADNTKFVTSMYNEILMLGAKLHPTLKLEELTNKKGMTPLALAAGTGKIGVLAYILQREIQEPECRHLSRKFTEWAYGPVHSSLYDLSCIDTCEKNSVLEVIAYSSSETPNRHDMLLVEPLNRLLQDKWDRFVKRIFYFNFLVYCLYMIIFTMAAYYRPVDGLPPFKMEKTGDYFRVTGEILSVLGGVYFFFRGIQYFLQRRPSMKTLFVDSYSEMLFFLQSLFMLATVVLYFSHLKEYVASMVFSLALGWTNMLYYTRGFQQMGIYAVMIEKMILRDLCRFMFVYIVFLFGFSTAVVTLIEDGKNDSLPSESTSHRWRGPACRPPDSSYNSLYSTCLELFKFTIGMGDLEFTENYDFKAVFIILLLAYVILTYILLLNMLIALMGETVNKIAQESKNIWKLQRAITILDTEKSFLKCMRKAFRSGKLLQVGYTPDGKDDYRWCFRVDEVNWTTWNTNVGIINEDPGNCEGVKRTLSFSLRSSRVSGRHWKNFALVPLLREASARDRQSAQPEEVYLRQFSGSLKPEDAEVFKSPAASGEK
Thyrotropin-releasing hormone receptor (Homo sapiens), sequence (P34981 whole entry, looked up): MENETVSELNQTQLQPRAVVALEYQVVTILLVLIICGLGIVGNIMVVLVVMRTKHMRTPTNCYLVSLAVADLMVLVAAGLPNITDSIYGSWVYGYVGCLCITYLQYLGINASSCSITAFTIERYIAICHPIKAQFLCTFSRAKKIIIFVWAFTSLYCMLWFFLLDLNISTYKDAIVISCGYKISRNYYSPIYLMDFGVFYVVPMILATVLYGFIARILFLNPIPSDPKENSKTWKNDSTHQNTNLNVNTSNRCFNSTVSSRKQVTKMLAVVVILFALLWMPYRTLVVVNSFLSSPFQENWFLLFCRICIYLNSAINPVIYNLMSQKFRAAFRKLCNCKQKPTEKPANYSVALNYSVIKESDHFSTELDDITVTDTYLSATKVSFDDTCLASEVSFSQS
Thyrotropin receptor (Homo sapiens), sequence (P16473 whole entry, looked up): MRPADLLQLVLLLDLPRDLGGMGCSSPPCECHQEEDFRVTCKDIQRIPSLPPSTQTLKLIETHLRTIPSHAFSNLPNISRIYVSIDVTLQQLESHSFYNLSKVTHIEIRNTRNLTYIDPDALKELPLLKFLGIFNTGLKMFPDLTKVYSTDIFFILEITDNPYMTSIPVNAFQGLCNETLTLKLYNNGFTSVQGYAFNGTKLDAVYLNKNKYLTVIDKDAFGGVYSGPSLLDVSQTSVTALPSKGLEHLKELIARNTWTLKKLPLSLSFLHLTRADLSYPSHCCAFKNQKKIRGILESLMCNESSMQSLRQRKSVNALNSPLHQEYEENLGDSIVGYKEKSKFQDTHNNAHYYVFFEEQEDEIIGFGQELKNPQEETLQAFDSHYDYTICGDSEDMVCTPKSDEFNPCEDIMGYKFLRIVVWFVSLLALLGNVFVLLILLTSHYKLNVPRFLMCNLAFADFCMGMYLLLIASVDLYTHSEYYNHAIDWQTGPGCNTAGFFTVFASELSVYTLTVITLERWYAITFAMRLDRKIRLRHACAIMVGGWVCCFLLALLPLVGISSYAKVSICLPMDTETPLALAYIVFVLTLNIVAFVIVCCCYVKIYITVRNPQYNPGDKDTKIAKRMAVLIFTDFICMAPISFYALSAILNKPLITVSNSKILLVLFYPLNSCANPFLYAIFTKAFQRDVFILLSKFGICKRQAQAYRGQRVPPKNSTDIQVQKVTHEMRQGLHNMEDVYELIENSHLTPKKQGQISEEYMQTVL
Methanococcus maripaludis chaperonin (MmCpn), sequence (Q6LX38 1-543): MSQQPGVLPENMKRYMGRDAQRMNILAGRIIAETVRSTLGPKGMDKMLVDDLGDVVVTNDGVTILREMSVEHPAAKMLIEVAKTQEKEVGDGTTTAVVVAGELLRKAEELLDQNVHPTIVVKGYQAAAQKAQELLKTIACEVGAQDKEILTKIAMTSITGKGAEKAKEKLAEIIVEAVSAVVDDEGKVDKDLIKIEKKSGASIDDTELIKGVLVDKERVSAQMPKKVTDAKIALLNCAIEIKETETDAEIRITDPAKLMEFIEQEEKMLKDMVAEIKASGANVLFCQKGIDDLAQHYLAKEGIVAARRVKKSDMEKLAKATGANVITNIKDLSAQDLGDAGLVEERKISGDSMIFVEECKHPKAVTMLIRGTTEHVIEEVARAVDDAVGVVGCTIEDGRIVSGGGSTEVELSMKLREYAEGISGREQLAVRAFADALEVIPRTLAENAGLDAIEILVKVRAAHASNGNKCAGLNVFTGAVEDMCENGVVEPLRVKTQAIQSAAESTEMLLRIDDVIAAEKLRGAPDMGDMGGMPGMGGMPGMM
Beta-2 adrenergic receptor (Homo sapiens), sequence (P07550 whole entry, looked up): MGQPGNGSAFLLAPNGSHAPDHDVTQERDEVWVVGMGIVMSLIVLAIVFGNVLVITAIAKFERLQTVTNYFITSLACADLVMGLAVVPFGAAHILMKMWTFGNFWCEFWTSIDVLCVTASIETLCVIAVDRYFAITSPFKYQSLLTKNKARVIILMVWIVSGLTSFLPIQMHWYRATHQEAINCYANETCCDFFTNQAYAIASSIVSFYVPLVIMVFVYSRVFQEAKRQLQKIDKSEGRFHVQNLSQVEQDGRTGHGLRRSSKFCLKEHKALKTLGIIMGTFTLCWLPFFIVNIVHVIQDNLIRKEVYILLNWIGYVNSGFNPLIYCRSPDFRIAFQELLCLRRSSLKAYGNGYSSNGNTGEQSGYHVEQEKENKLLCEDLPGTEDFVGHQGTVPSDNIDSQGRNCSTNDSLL

Row | Structure (SMILES) | outcome [1] | Potency [2] | Potency [3] | Potency [4] | Potency [5] | outcome [6] | outcome [7] | Potency [8] | Potency [9] | activation [10] | Potency [11] | outcome [12] | Potency [13] | Potency [14] | Potency [15] | outcome [16] | Potency [17]
1 | CCCCCCCC/C=C\CCCCCCCC(=O)NCCc1ccc(O)c(O)c1 | inactive | 14.7 µM (active) | 13.1 µM (active) | inactive | inactive | inactive | inactive | inactive | 4.61 µM (active) | 1.94% (inactive) |  |  |  |  |  |  | 
2 | NS(=O)(=O)c1cccc2c1c([N+](=O)[O-])cc1nc(O)c(O)nc12 | inactive | inactive | inactive | inactive | inactive | inactive | inactive | inactive | inactive | 0.875% (inactive) | inactive | inactive | inactive | inactive | inactive |  | 
3 | Nc1nc2[nH]c(=O)cnc2c(=O)[nH]1 | inactive | inactive |  | inactive | inactive | inactive | inactive | inactive | inactive | 0.312% (inactive) |  | inactive | inactive | inactive | inactive |  | 
4 | Oc1ccc(Cn2cc[nH]c2=S)cc1 | inactive | inactive |  |  |  | inactive | inactive | inactive | inactive | 1.06% (inactive) | inactive | inactive |  | inactive | inactive | inactive | 
5 | NC1(C(=O)O)CC1 | inactive | inactive |  | inactive | inactive | inactive | inactive | inactive | inactive | 0.688% (inactive) | inactive | inactive | inactive | inactive | inactive | inactive | inactive
6 | CCN(CC)CCCCCCCCOC(=O)c1cc(OC)c(OC)c(OC)c1 | inactive | 18.5 µM (active) |  | inactive |  | inactive | inactive | inactive | inactive | 1.25% (inactive) | inactive | inactive | inactive |  | inactive | inactive | inactive
7 | C=CCN1CCc2c(cc(O)c(O)c2Cl)C(c2ccccc2)C1 (stereo not drawn) | inactive | 3.7 µM (active) |  | inactive | 39.8 µM (active) and inactive | inactive | inactive |  | inactive | -5.75% (inactive) |  | inactive |  | inactive |  | inactive | 
8 | N[C@@H](CCC(=O)N[C@H](CSN=O)C(=O)NCC(=O)O)C(=O)O | inactive |  | inactive | inactive | inactive | inactive | inactive | inactive |  | 1.31% (inactive) | inactive | inactive | inactive | inactive | inactive | inactive | 
9 | CCCOC(=O)c1c(-c2ccccc2)nc(CC)c(C(=O)SCC)c1CCC | inactive | 14.7 µM (active) |  | inactive | inactive | inactive | inactive | inactive |  | 1.31% (inactive) | inactive | inactive |  | inactive | inactive | inactive | inactive
10 | NC(N)=NC(N)=Nc1ccccc1 | inactive | inactive |  | inactive | inactive | inactive | inactive | inactive |  | 0.75% (inactive) | inactive | inactive | inactive | inactive |  | inactive | inactive
11 | Cc1ccccc1/C=C/C1=NCCN1 | inactive |  | inactive |  | inactive | inactive | inactive | inactive | inactive | 0.5% (inactive) |  | inactive |  | inactive | inactive | inactive | inactive
12 | CCN1C(=O)C=CC1=O | inactive |  | inactive | inactive | inactive | inactive | inactive |  | inactive | 1.12% (inactive) | inactive | inactive | inactive | inactive | inactive | inactive | 
13 | COc1ccccc1N1CCN(CCCNc2c(C)c(=O)n(C)c(=O)n2C)CC1 | inactive | 14.7 µM (active) |  | inactive | inactive | inactive | inactive | inactive | inactive | 0.0625% (inactive) | inactive | inactive |  | inactive | inactive | inactive | 
14 | COC(=O)C(N)Cc1ccc(Cl)cc1 (stereo not drawn) | inactive | inactive |  | inactive | inactive | inactive | inactive | inactive | inactive | -2.56% (inactive) | inactive | inactive |  | inactive |  | inactive | 6.7 nM (active)
